{"source": "PubChem BioAssay (NCATS)", "key": {"[1]": {"target": "ATP-dependent 6-phosphofructokinase (Trypanosoma brucei brucei) (UniProt O15648)", "sequence (O15648 whole entry, looked up)": "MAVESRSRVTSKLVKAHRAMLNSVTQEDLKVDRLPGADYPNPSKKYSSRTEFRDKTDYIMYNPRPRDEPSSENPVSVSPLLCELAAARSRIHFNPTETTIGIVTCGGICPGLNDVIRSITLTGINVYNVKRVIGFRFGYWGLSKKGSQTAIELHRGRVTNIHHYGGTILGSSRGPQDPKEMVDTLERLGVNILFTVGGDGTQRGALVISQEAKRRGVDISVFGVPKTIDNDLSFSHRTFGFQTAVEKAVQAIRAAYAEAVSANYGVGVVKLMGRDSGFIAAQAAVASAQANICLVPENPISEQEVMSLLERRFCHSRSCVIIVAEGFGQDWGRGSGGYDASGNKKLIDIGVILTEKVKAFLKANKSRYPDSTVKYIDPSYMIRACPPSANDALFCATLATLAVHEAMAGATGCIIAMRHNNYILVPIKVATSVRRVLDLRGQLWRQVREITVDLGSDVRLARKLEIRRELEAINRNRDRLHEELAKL", "assay": "qHTS Assay to Find Inhibitors of T. brucei phosphofructokinase: hit validation (AID 492961);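 as to all read-outs here: luminescence reports ADP formed as PFK phosphorylates fructose-6-phosphate with ATP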", "outline": "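PFK 1.25 nM, F6P 0.5 mM, ATP 0.1 mM, MgCl2 5 mM, 0.1 M TEA pH 8.0, Tween20 0.01%, BSA 0.1%; 45 min RT. ADP-Glo two-step detection, luminescence. qHTS titration; curve fitting with curve-class categorization.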"}, "[2]": {"assay": "qHTS profiling for inhibitors of Plasmodium falciparum proliferation (AID 504749); also: potency is read from the fitted curve at half-maximal effect; as to all read-outs here: nearly all actives have a fitted effect of over 60% in size", "conditions": "P. falciparum in erythrocytes, SYBR Green DNA, 72 h; for activity, negative = inhibition: at 28.7 µM (top of the series)", "outline": "(§1)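 Quantitative HTS: compounds pinned into medium, infected erythrocytes added (0.3% parasitemia, 2.5% hematocrit), 72 h culture at 37 C under 5% CO2. Saponin/Triton lysis with SYBR Green I, overnight RT, then fluorescence read.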"}, "3D7": {"system": "3D7", "assay": "qHTS profiling for inhibitors of Plasmodium falciparum proliferation (AID 504749)", "conditions": "P. falciparum in erythrocytes, SYBR Green DNA, 72 h; series mostly up to 28.7 µM", "outline": "as §1"}, "7G8": {"system": "7G8", "assay": "qHTS profiling for inhibitors of Plasmodium falciparum proliferation (AID 504749)", "conditions": "P. falciparum in erythrocytes, SYBR Green DNA, 72 h; series mostly up to 28.7 µM", "outline": "as §1"}, "AS120": {"system": "AS120", "assay": "qHTS profiling for inhibitors of Plasmodium falciparum proliferation (AID 504749)", "conditions": "P. falciparum in erythrocytes, SYBR Green DNA, 72 h; series mostly up to 28.7 µM", "outline": "as §1"}, "ATS189": {"system": "ATS189", "assay": "qHTS profiling for inhibitors of Plasmodium falciparum proliferation (AID 504749)", "conditions": "P. falciparum in erythrocytes, SYBR Green DNA, 72 h; series mostly up to 28.7 µM", "outline": "as §1"}, "CP185": {"system": "CP185", "assay": "qHTS profiling for inhibitors of Plasmodium falciparum proliferation (AID 504749)", "conditions": "P. falciparum in erythrocytes, SYBR Green DNA, 72 h; series mostly up to 28.7 µM", "outline": "as §1"}, "CP191": {"system": "CP191", "assay": "qHTS profiling for inhibitors of Plasmodium falciparum proliferation (AID 504749)", "conditions": "P. falciparum in erythrocytes, SYBR Green DNA, 72 h; series mostly up to 28.7 µM", "outline": "as §1"}, "CP192": {"system": "CP192", "assay": "qHTS profiling for inhibitors of Plasmodium falciparum proliferation (AID 504749)", "conditions": "P. falciparum in erythrocytes, SYBR Green DNA, 72 h; series mostly up to 28.7 µM", "outline": "as §1"}, "CP194": {"system": "CP194", "assay": "qHTS profiling for inhibitors of Plasmodium falciparum proliferation (AID 504749)", "conditions": "P. falciparum in erythrocytes, SYBR Green DNA, 72 h; series mostly up to 28.7 µM", "outline": "as §1"}, "CP201": {"system": "CP201", "assay": "qHTS profiling for inhibitors of Plasmodium falciparum proliferation (AID 504749)", "conditions": "P. falciparum in erythrocytes, SYBR Green DNA, 72 h; series mostly up to 28.7 µM", "outline": "as §1"}, "CP203": {"system": "CP203", "assay": "qHTS profiling for inhibitors of Plasmodium falciparum proliferation (AID 504749)", "conditions": "P. falciparum in erythrocytes, SYBR Green DNA, 72 h; series mostly up to 28.7 µM", "outline": "as §1"}, "CP247": {"system": "CP247", "assay": "qHTS profiling for inhibitors of Plasmodium falciparum proliferation (AID 504749)", "conditions": "P. falciparum in erythrocytes, SYBR Green DNA, 72 h; series mostly up to 28.7 µM", "outline": "as §1"}, "CP286": {"system": "CP286", "assay": "qHTS profiling for inhibitors of Plasmodium falciparum proliferation (AID 504749)", "conditions": "P. falciparum in erythrocytes, SYBR Green DNA, 72 h; series mostly up to 28.7 µM", "outline": "as §1"}, "CP291": {"system": "CP291", "assay": "qHTS profiling for inhibitors of Plasmodium falciparum proliferation (AID 504749)", "conditions": "P. falciparum in erythrocytes, SYBR Green DNA, 72 h; series mostly up to 28.7 µM", "outline": "as §1"}, "P94_40": {"system": "P94_40", "assay": "qHTS profiling for inhibitors of Plasmodium falciparum proliferation (AID 504749)", "conditions": "P. falciparum in erythrocytes, SYBR Green DNA, 72 h; series mostly up to 28.7 µM", "outline": "as §1"}, "PC49": {"system": "PC49", "assay": "qHTS profiling for inhibitors of Plasmodium falciparum proliferation (AID 504749)", "conditions": "P. falciparum in erythrocytes, SYBR Green DNA, 72 h; series mostly up to 28.7 µM", "outline": "as §1"}, "TAB109": {"system": "TAB109", "assay": "qHTS profiling for inhibitors of Plasmodium falciparum proliferation (AID 504749)", "conditions": "P. falciparum in erythrocytes, SYBR Green DNA, 72 h; series mostly up to 28.7 µM", "outline": "as §1"}, "TAB113": {"system": "TAB113", "assay": "qHTS profiling for inhibitors of Plasmodium falciparum proliferation (AID 504749)", "conditions": "P. falciparum in erythrocytes, SYBR Green DNA, 72 h; series mostly up to 28.7 µM", "outline": "as §1"}}, "note": "Inconclusive results are not listed. Entries that show only a call come without a potency. Values without a mark were called inactive. Calls of active or inactive are those of the source. Calls follow the shape of the dose curve; as a rule, active = well fitted curve in the direction sought with a large enough effect; inconclusive = small, poorly fitted or top-dose-only effect, or another doubt; inactive = no such curve, though single readings can be large; an effect the other way counts as inactive or inconclusive."}
{"smiles": "CC1(C)C2CC[C@]1(C)[C@@H](O)C2", "values": [{"measurement": "Potency", "setting": "[1]", "result": "inactive"}, {"measurement": "activity, negative = inhibition", "setting": "[2]; parasite line A", "result": 6.51, "unit": "%"}, {"measurement": "activity, negative = inhibition", "setting": "[2]; parasite line B", "result": 12, "unit": "%"}, {"measurement": "Potency", "setting": "3D7", "result": "inactive"}, {"measurement": "Potency", "setting": "7G8", "result": "inactive"}, {"measurement": "Potency", "setting": "AS120", "result": "inactive"}, {"measurement": "Potency", "setting": "ATS189", "result": "inactive"}, {"measurement": "Potency", "setting": "CP185", "result": "inactive"}, {"measurement": "Potency", "setting": "CP191", "result": "inactive"}, {"measurement": "Potency", "setting": "CP192", "result": "inactive"}, {"measurement": "Potency", "setting": "CP194", "result": "inactive"}, {"measurement": "Potency", "setting": "CP201", "result": "inactive"}, {"measurement": "Potency", "setting": "CP203", "result": "inactive"}, {"measurement": "Potency", "setting": "CP247", "result": "inactive"}, {"measurement": "Potency", "setting": "CP286", "result": "inactive"}, {"measurement": "Potency", "setting": "CP291", "result": "inactive"}, {"measurement": "Potency", "setting": "P94_40", "result": "inactive"}, {"measurement": "Potency", "setting": "PC49", "result": "inactive"}, {"measurement": "Potency", "setting": "TAB109", "result": "inactive"}, {"measurement": "Potency", "setting": "TAB113", "result": "inactive"}]}
{"smiles": "CO[C@H]1OC2O[C@@]3(C)CC[C@H]4[C@H](C)CC[C@@H]([C@H]1C)[C@@]24OO3", "note": "(stereo not given in full)", "values": [{"measurement": "Potency", "setting": "[1]", "result": "inactive"}, {"measurement": "Potency", "setting": "[2]; parasite line A", "result": "25.1 nM (active)"}, {"measurement": "Potency", "setting": "[2]; parasite line B", "result": "15.8 nM (active)"}, {"measurement": "Potency", "setting": "3D7", "result": "14.1 nM (active)"}, {"measurement": "Potency", "setting": "7G8", "result": "2.2 nM (active)"}, {"measurement": "Potency", "setting": "AS120", "result": "22.4 nM (active)"}, {"measurement": "Potency", "setting": "ATS189", "result": "14.1 nM (active)"}, {"measurement": "Potency", "setting": "CP185", "result": "31.6 nM (active)"}, {"measurement": "Potency", "setting": "CP191", "result": "11.2 nM (active)"}, {"measurement": "Potency", "setting": "CP192", "result": "37.9 nM (active)"}, {"measurement": "Potency", "setting": "CP194", "result": "60.1 nM (active)"}, {"measurement": "Potency", "setting": "CP201", "result": "75.7 nM (active)"}, {"measurement": "Potency", "setting": "CP203", "result": "30.1 nM (active)"}, {"measurement": "Potency", "setting": "CP247", "result": "25.1 nM (active)"}, {"measurement": "Potency", "setting": "CP286", "result": "17.8 nM (active)"}, {"measurement": "Potency", "setting": "CP291", "result": "26.9 nM (active)"}, {"measurement": "Potency", "setting": "P94_40", "result": "11.2 nM (active)"}, {"measurement": "Potency", "setting": "PC49", "result": "25.1 nM (active)"}, {"measurement": "Potency", "setting": "TAB109", "result": "12.6 nM (active)"}, {"measurement": "Potency", "setting": "TAB113", "result": "11.2 nM (active)"}]}
{"smiles": "C/C1=C2/[N-]C(C(CC(N)=O)[C@@]2(C)CCC(=O)NCC(C)OP(=O)([O-])O[C@H]2[C@@H](O)[C@@H](n3cnc4cc(C)c(C)cc43)O[C@@H]2CO)[C@]2(C)N=C(/C(C)=C3N=C(/C=C4N=C1C(CCC(N)=O)C\\4(C)C)[C@@H](CCC(N)=O)[C@]\\3(C)CC(N)=O)[C@@H](CCC(N)=O)[C@]2(C)CC(N)=O.CC(=O)O.[Co]", "note": "(stereo not given in full)", "values": [{"measurement": "Potency", "setting": "[1]", "result": "inactive"}, {"measurement": "activity, negative = inhibition", "setting": "[2]; parasite line A", "result": -2.13, "unit": "%"}, {"measurement": "activity, negative = inhibition", "setting": "[2]; parasite line B", "result": -2.9, "unit": "%"}, {"measurement": "Potency", "setting": "3D7", "result": "inactive"}, {"measurement": "Potency", "setting": "7G8", "result": "inactive"}, {"measurement": "Potency", "setting": "AS120", "result": "inactive"}, {"measurement": "Potency", "setting": "ATS189", "result": "inactive"}, {"measurement": "Potency", "setting": "CP185", "result": "inactive"}, {"measurement": "Potency", "setting": "CP191", "result": "inactive"}, {"measurement": "Potency", "setting": "CP192", "result": "inactive"}, {"measurement": "Potency", "setting": "CP194", "result": "inactive"}, {"measurement": "Potency", "setting": "CP201", "result": "inactive"}, {"measurement": "Potency", "setting": "CP203", "result": "inactive"}, {"measurement": "Potency", "setting": "CP247", "result": "inactive"}, {"measurement": "Potency", "setting": "CP286", "result": "inactive"}, {"measurement": "Potency", "setting": "CP291", "result": "inactive"}, {"measurement": "Potency", "setting": "P94_40", "result": "inactive"}, {"measurement": "Potency", "setting": "PC49", "result": "inactive"}, {"measurement": "Potency", "setting": "TAB109", "result": "inactive"}, {"measurement": "Potency", "setting": "TAB113", "result": "inactive"}]}
{"smiles": "CC(=O)NC[C@@H]1CN(c2ccc(N3CCOCC3)c(F)c2)C(=O)O1", "values": [{"measurement": "Potency", "setting": "[1]", "result": "inactive"}, {"measurement": "activity, negative = inhibition", "setting": "[2]; parasite line A", "result": -12.2, "unit": "%"}, {"measurement": "activity, negative = inhibition", "setting": "[2]; parasite line B", "result": -9.57, "unit": "%"}, {"measurement": "Potency", "setting": "3D7", "result": "inactive"}, {"measurement": "Potency", "setting": "7G8", "result": "inactive"}, {"measurement": "Potency", "setting": "AS120", "result": "inactive"}, {"measurement": "Potency", "setting": "ATS189", "result": "inactive"}, {"measurement": "Potency", "setting": "CP185", "result": "inactive"}, {"measurement": "Potency", "setting": "CP191", "result": "inactive"}, {"measurement": "Potency", "setting": "CP192", "result": "inactive"}, {"measurement": "Potency", "setting": "CP194", "result": "inactive"}, {"measurement": "Potency", "setting": "CP201", "result": "inactive"}, {"measurement": "Potency", "setting": "CP203", "result": "inactive"}, {"measurement": "Potency", "setting": "CP247", "result": "inactive"}, {"measurement": "Potency", "setting": "CP286", "result": "inactive"}, {"measurement": "Potency", "setting": "CP291", "result": "inactive"}, {"measurement": "Potency", "setting": "P94_40", "result": "inactive"}, {"measurement": "Potency", "setting": "PC49", "result": "inactive"}, {"measurement": "Potency", "setting": "TAB109", "result": "inactive"}, {"measurement": "Potency", "setting": "TAB113", "result": "inactive"}]}
